Values joined by “and” are separate entries in the source; they are usually repeats but may differ in a detail not shown here. Equal entries are not always repeated. Some compounds were tested as several samples or in several runs, with calls that do not always agree. Active and inactive are the calls of the source. The calls were made as follows: active = hit-call score of the fitted dose curve at least 0.9, where 1 is the maximum; inactive = score below 0.9.
Legend:
Conditions in all cases: mRNA level, 48 h; actives raise or lower the signal
[1] = read-out: Hypoxia-inducible factor 1-alpha (Homo sapiens) (UniProt Q16665); assay: LTEA_HepaRG_HIF1A: Life Technologies and Expression Analysis (LTEA) Assay for Hypoxia-inducible factor 1 (HIF1A) Trancription factor using HepaRG (AID 2283503)
In short: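 Differentiated HepaRG cells in serum-free induction medium exposed 48 h, in duplicate, to 8-point half-log series from 100 uM in 0.5% DMSO. HIF1A mRNA measured by TaqMan qRT-PCR, normalized to ACTB/GAPDH/POLR2A, fitted bidirectionally versus DMSO.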

[2] = read-out: 3-Hydroxy-3-Methylglutaryl-CoA Synthase 2 (HMGCS2), HMGCS2 (gene 3158); assay: LTEA_HepaRG_HMGCS2: Life Technologies and Expression Analysis (LTEA) Assay for 3-Hydroxy-3-Methylglutaryl-CoA Synthase 2 (HMGCS2) using HepaRG (AID 2283504)
In short: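 Differentiated human HepaRG cells were exposed in duplicate for 48 h in serum-free induction medium to eight concentrations (top 100 uM, half-log steps, 0.5% DMSO). HMGCS2 mRNA was quantified by TaqMan qRT-PCR, normalised to ACTB, GAPDH and POLR2A, then fitted bidirectionally against DMSO.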

[3] = read-out: HGF (gene 3082); assay: LTEA_HepaRG_HGF: Life Technologies and Expression Analysis (LTEA) Assay for Hepatocyte Growth Facto (HGF) using HepaRG (AID 2283505)
In short: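 Differentiated human HepaRG cells in serum-free induction medium were exposed in duplicate for 48 h to eight concentrations (top 100 uM, half-log steps, 0.5% DMSO). HGF mRNA was quantified by qRT-PCR, normalized to ACTB, GAPDH and POLR2A.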

[4] = read-out: Insulin Like Growth Factor 1 (IGF1), IGF1 (gene 3479); assay: LTEA_HepaRG_IGF1: Life Technologies and Expression Analysis (LTEA) Assay for Insulin Like Growth Factor 1 (IGF1) using HepaRG (AID 2283506)
In short: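 Differentiated HepaRG cells in serum-free induction medium, exposed 48 h in duplicate to 8 half-log concentrations up to 100 uM in 0.5% DMSO. IGF1 mRNA by Fluidigm qRT-PCR, normalised to ACTB, GAPDH and POLR2A.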

[5] = read-out: Intercellular Adhesion Molecule 1 (ICAM1), ICAM1 (gene 3383); assay: LTEA_HepaRG_ICAM1: Life Technologies and Expression Analysis (LTEA) Assay for Intercellular Adhesion Molecule 1 (ICAM1) using HepaRG (AID 2283507)
In short: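 Differentiated HepaRG cells in serum-free induction medium were exposed in duplicate for 48 h to eight half-log concentrations up to 100 uM in 0.5% DMSO. Transcript levels were measured by qRT-PCR normalized to ACTB, GAPDH and POLR2A; bidirectional fits relative to DMSO.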

[6] = read-out: Insulin-like growth factor-binding protein 1 (IGFBP1), IGFBP1 (gene 3484); assay: LTEA_HepaRG_IGFBP1: Life Technologies and Expression Analysis (LTEA) Assay for Insulin-like growth factor-binding protein 1 (IGFBP1) using HepaRG (AID 2283508)
In short: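 Differentiated human HepaRG cells in serum-free induction medium were exposed in duplicate for 48 h to eight concentrations, top 100 uM with half-log dilutions, in 0.5% DMSO. Transcript levels came from qRT-PCR normalised to ACTB, GAPDH and POLR2A, fitted bidirectionally against DMSO.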

[7] = read-out: Interleukin 6 (IL6), IL6 (gene 3569); assay: LTEA_HepaRG_IL6: Life Technologies and Expression Analysis (LTEA) Assay for Interleukin 6 (IL6) using HepaRG (AID 2283509)
In short: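 HepaRG cells exposed in duplicate for 48 h to eight half-log concentrations, top 100 uM, in 0.5% DMSO serum-free induction medium. mRNA measured by qRT-PCR, normalized to ACTB, GAPDH and POLR2A. Bidirectional fit versus DMSO.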

[8] = read-out: Interleukin 6 Receptor (IL6R), IL6R (gene 3570); assay: LTEA_HepaRG_IL6R: Life Technologies and Expression Analysis (LTEA) Assay for Interleukin 6 Receptor (IL6R) using HepaRG (AID 2283510);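 as to AC50: TaqMan qRT-PCR signal normalized to ACTB GAPDH and POLR2A housekeeping genes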
In short: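 Differentiated HepaRG cells, plated 48 h, then exposed in duplicate for 48 h in serum-free induction medium to 8 half-log concentrations (top 100 uM, 0.5% DMSO). IL6R mRNA measured by TaqMan qRT-PCR, normalized to ACTB/GAPDH/POLR2A; bidirectional fit vs DMSO.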

[9] = read-out: Potassium channel subfamily K member 1 (KCNK1), KCNK1 (gene 3775); assay: LTEA_HepaRG_KCNK1: Life Technologies and Expression Analysis (LTEA) Assay for Potassium channel subfamily K member 1 (KCNK1) using HepaRG (AID 2283511)
In short: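 Differentiated HepaRG cells, 48 h exposure in serum-free induction medium with 0.5% DMSO; 8 concentrations, half-log from 100 uM, duplicate. KCNK1 mRNA by qRT-PCR, normalized to ACTB, GAPDH, POLR2A; bidirectional fit vs DMSO.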

[10] = read-out: Keratin 19 (KRT19), KRT19 (gene 3880); assay: LTEA_HepaRG_KRT19: Life Technologies and Expression Analysis (LTEA) Assay for Keratin 19 (KRT19) using HepaRG (AID 2283512)
In short: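 Differentiated human HepaRG cells, plated 48 h, were exposed in duplicate for 48 h in serum-free induction medium to eight half-log concentrations up to 100 uM in 0.5% DMSO. KRT19 mRNA was quantified by qRT-PCR, normalized to ACTB, GAPDH and POLR2A, and fitted bidirectionally versus DMSO.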

Chain of Hypoxia-inducible factor 1-alpha (Homo sapiens) (Q16665 whole entry, looked up): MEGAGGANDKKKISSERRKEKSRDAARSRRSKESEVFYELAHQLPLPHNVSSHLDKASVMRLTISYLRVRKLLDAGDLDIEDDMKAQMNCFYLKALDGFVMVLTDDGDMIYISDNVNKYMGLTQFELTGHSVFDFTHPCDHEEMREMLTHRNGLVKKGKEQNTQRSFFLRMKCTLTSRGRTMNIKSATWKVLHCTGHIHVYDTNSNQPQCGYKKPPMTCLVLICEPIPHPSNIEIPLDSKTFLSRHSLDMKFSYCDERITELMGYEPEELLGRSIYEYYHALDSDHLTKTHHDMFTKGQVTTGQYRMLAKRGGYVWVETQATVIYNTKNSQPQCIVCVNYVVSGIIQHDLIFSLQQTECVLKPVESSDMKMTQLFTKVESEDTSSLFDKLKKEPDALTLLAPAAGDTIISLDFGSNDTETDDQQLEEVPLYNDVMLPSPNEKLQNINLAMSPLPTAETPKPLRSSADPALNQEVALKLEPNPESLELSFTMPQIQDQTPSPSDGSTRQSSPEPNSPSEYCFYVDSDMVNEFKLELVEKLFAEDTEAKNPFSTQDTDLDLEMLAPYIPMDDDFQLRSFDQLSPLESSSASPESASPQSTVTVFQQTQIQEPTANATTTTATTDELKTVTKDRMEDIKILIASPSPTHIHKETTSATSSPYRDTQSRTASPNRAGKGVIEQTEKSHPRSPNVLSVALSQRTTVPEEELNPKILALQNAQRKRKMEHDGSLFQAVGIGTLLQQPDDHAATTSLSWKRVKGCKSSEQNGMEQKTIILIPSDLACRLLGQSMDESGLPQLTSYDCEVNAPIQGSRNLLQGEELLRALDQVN

| SMILES | outcome [1] | outcome [2] | outcome [3] | AC50 [4] | outcome [5] | outcome [6] | outcome [7] | outcome [8] | outcome [9] | AC50 [10] | AC50 [2] | AC50 [7] | AC50 [6] | outcome [4] | outcome [10] | AC50 [1] | AC50 [5] | AC50 [8] | AC50 [9] | AC50 [3] |
| --- | --- | --- | --- | --- | --- | --- | --- | --- | --- | --- | --- | --- | --- | --- | --- | --- | --- | --- | --- | --- |
| COc1nc(NC(C)C)nc(NC(C)C)n1 | inactive | inactive | inactive | 66.2 µM (active) | inactive | inactive | inactive | inactive | inactive | 39.4 µM (active) |  |  |  |  |  |  |  |  |  |  |
| C=CCC1=C(C)C(OC(=O)C2C(C=C(C)C)C2(C)C)CC1=O (centres undefined) | inactive |  | inactive | 79.6 µM (active) and 72 µM (active) and 50 µM (active) | inactive | inactive | inactive | inactive | inactive | 50 µM (active) and 88.1 µM (active) and 40.4 µM (active) | 82.1 µM (active) and 80.4 µM (active) and 87.9 µM (active) | 50 µM (active) and 74.3 µM (active) |  |  |  |  |  |  |  |  |
| CC(C)Oc1cc(-n2nc(C(C)(C)C)oc2=O)c(Cl)cc1Cl | inactive |  | inactive | 28.7 µM (active) | inactive |  | inactive | inactive | inactive | 50 µM (active) | 61.9 µM (active) |  | 76.8 µM (active) |  |  |  |  |  |  |  |
| CCOC(=O)C(Cl)Cc1cc(-n2nc(C)n(C(F)F)c2=O)c(F)cc1Cl (centres undefined) | inactive | inactive | inactive |  | inactive | inactive | inactive | inactive | inactive |  |  |  |  | inactive | inactive |  |  |  |  |  |
| CON(C)C(=O)Nc1ccc(Cl)c(Cl)c1 | inactive |  | inactive | 50 µM (active) | inactive |  | inactive | inactive | inactive | 48.5 µM (active) | 63.4 µM (active) |  | 50 µM (active) |  |  |  |  |  |  |  |
| O=C(O)c1nc(Cl)ccc1Cl | inactive | inactive | inactive |  | inactive | inactive | inactive | inactive | inactive |  |  |  |  | inactive | inactive |  |  |  |  |  |
| CCOC(=O)CC(SP(=S)(OC)OC)C(=O)OCC (centres undefined) | inactive | inactive | inactive |  | inactive | inactive | inactive | inactive | inactive |  |  |  |  | inactive | inactive |  |  |  |  |  |
| CC(C)C1(C)N=C(c2nc3ccccc3cc2C(=O)O)NC1=O (centres undefined) | inactive | inactive | inactive |  | inactive | inactive | inactive | inactive | inactive |  |  |  |  | inactive | inactive |  |  |  |  |  |
| COc1cnc(OC)n2nc(NS(=O)(=O)c3c(OCC(F)F)cccc3C(F)(F)F)nc12 | inactive |  | inactive | 10.3 µM (active) | inactive | inactive | inactive | inactive | inactive |  | 31.8 µM (active) |  |  |  | inactive |  |  |  |  |  |
| COC(=O)C(C)Oc1ccc(Oc2ccc(Cl)cc2Cl)cc1 (centres undefined) | inactive |  | inactive |  | inactive | inactive | inactive | inactive | inactive | 77 µM (active) | 17.5 µM (active) |  |  | inactive |  |  |  |  |  |  |
| CCCN(CCC)c1c([N+](=O)[O-])cc(S(N)(=O)=O)cc1[N+](=O)[O-] | inactive | inactive | inactive | 93.4 µM (active) | inactive |  |  | inactive | inactive | 93.8 µM (active) and 72.5 µM (active) | 54.1 µM (active) and 73.4 µM (active) | 93.1 µM (active) and 85.4 µM (active) and 91 µM (active) | 92.9 µM (active) and 36.6 µM (active) and 78.9 µM (active) | inactive | inactive | 94.2 µM (active) and 84.5 µM (active) | 94.8 µM (active) and 85.4 µM (active) | 68.4 µM (active) and 70 µM (active) | 93.5 µM (active) |  |
| CCCCNC(=O)n1c(NC(=O)OC)nc2ccccc21 | inactive | inactive | inactive |  | inactive | inactive | inactive | inactive | inactive |  |  |  |  | inactive | inactive |  |  |  |  |  |
| CO/C=C(/C(=O)OC)c1ccccc1Oc1cc(Oc2ccccc2C#N)ncn1 | inactive |  | inactive | 79.8 µM (active) and 62.8 µM (active) and 74 µM (active) |  |  |  | inactive | inactive | 61.1 µM (active) and 37.1 µM (active) and 50 µM (active) | 77.1 µM (active) and 76.2 µM (active) and 72.6 µM (active) | 81.4 µM (active) and 80.9 µM (active) and 82.8 µM (active) | 63.6 µM (active) and 72.5 µM (active) and 76.7 µM (active) |  |  | 86.1 µM (active) | 83.5 µM (active) and 87.8 µM (active) and 88.9 µM (active) |  |  |  |
| COC(=O)c1ccccc1C(=O)OC | inactive | inactive | inactive |  | inactive | inactive | inactive | inactive | inactive |  |  |  |  | inactive | inactive |  |  |  |  |  |
| COc1ccc(C(c2ccc(OC)cc2)C(Cl)(Cl)Cl)cc1 | inactive |  | inactive | 56.5 µM (active) | inactive |  | inactive | inactive | inactive | 74.2 µM (active) | 91.8 µM (active) |  | 72.3 µM (active) |  |  |  |  |  |  |  |
| N#Cc1cc(Br)c(O)c(Br)c1 |  |  |  | 17.4 µM (active) |  |  |  |  | inactive | 25.6 µM (active) | 33.3 µM (active) | 34.5 µM (active) | 19.3 µM (active) |  |  | 40 µM (active) | 69.9 µM (active) | 19.4 µM (active) |  | 23.9 µM (active) |
| Cc1ccc(-c2c(Cl)nc(C#N)n2S(=O)(=O)N(C)C)cc1 | inactive |  |  | 50 µM (active) | inactive |  |  | inactive |  | 22.3 µM (active) | 28.7 µM (active) | 13.2 µM (active) | 13.6 µM (active) |  |  |  |  |  | 50 µM (active) | 86 µM (active) |
| CCNc1nc(Cl)nc(NC(C)C)n1 | inactive | inactive | inactive | 50 µM (active) | inactive | inactive | inactive | inactive | inactive | 26.1 µM (active) |  |  |  |  |  |  |  |  |  |  |
| CNC(=S)S | inactive | inactive | inactive |  | inactive | inactive | inactive | inactive | inactive |  |  |  |  | inactive | inactive |  |  |  |  |  |
| COC(=O)C=C(C)OP(=O)(OC)OC | inactive | inactive | inactive |  | inactive | inactive | inactive | inactive | inactive |  |  |  |  | inactive | inactive |  |  |  |  |  |
| CCCCC(CC)COC(=O)c1ccccc1C(=O)OCC(CC)CCCC (centres undefined) | inactive | inactive | inactive |  | inactive | inactive | inactive | inactive | inactive |  |  |  |  | inactive | inactive |  |  |  |  |  |
| CN(C)C(=S)SSC(=S)N(C)C | inactive | inactive | inactive |  | inactive | inactive | inactive | inactive | inactive |  |  |  |  | inactive | inactive |  |  |  |  |  |
| CC(C)(C)c1ccc(CSc2cnn(C(C)(C)C)c(=O)c2Cl)cc1 | inactive |  | inactive | 1.88 µM (active) |  |  |  | inactive | inactive | 1.58 µM (active) | 2.38 µM (active) | 2.84 µM (active) | 3.43 µM (active) |  |  |  | 2.69 µM (active) |  |  |  |
| O=C(O)COc1nc(Cl)c(Cl)cc1Cl | inactive | inactive | inactive |  | inactive | inactive | inactive | inactive | inactive |  |  |  |  | inactive | inactive |  |  |  |  |  |
| CCNc1nc(Cl)nc(NCC)n1 | inactive | inactive | inactive |  | inactive | inactive | inactive | inactive | inactive |  |  |  |  | inactive | inactive |  |  |  |  |  |
